Compounds without any hit were thinned out: in the full panel of roughly 83,000, 20% have a hit.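 Method: cells in 96-well plates; compound added at one concentration; 48 h incubation; percent growth measured; values under 10 scored active.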 A number with no mark means an inactive call. Activity calls are given as the source filed them.

The test has as its system ACHN renal. The experiment in a line: NCI-60 one-dose screen, 48 h (100 = growth as untreated, 0 = no growth, -100 = all killed). As to conditions: 10 µM unless noted. The procedure: Growth inhibition of the ACHN human tumor cell line is measured as a screen for anti-cancer activity. Cells are grown in 96 well plates and exposed to the test compound for 48 hours. Compounds are tested at a single concentration, which is 10^-5 M for most compounds. The reported endpoint is percent growth (GI% or GIPRCNT), where numbers from 0 - 100% represent growth inhibition, and numbers from -100% - 0 represent cell death. For example, a value of 40 represents 60% growth inhibition. A value of 0 means no net growth occurred over the course of the experiment. A value of -40 indicates 40% of cells at the beginning of the experiment died by the end of the experiment. A value of -100 means all cells are dead at the end of the experiment.
NCI-60 Human Tumor Cell Lines Screen was performed using the standard one-dose NCI protocol, which is described in more detail at https://dtp.cancer.gov/discovery_development/nci-60/default.htm.
Compounds with GIPRCNT values below 10 were considered active. Activity score was based on GIPRCNT using the following formula: […]
Score is 0 for GIPRCNT values of 100 or above, 50 for GIPRCNT values of 0, and 100 for GIPRCNT values of -100.
`CC(=O)Oc1ccc(N2C(=O)C(Cl)=C(Nc3cccc(C(F)(F)F)c3)C2=O)cc1`: the growth was 95%.

Regarding `NNc1nc(-c2cccnc2)nc2c1sc(=S)n2-c1ccccc1`, the growth was 106%.

Take `C=C1C(=O)O[C@H]2[C@H]1CC/C(COC(=O)C(=O)c1cn(C)c3ccc(Cl)cc13)=C\CC[C@@]1(C)O[C@@H]21`: the growth is -91.8% (active).

As for `CCCCCN1C(=O)/C(=c2\sc3n(c2=O)C2C(NN=3)N(CC)C(=O)N2CC)c2ccccc21` (stereo not given), the growth is 2.83% (active).

As to `COc1ccc(Nc2ncc(Br)c(NCCCNC(=O)c3cccs3)n2)cc1`, the growth is 21.3%.

On to `O=C(Nc1cccc(-c2ccc(Cl)c(C(F)(F)F)c2)c1)C1CCN(Cc2cccc3cccnc23)CC1`, for which the growth is -90.6% (active).

As to `Cc1ccccc1/C=C/C(=O)c1cccc(OCCCOc2cccc(C(=O)/C=C/c3ccccc3C)c2)c1`, the growth was 102% [3 µM].

Regarding `CN(/C(N)=N/N=C/c1c2ccccc2cc2ccccc12)C1CCCCC1`, the growth is 52.7%.

As to `[O-]/[N+](=C\c1ccc(-n2cc(Cc3ccccc3Cc3cn(-c4ccc(/C=[N+](/[O-])c5ccccc5)cc4)nn3)nn2)cc1)c1ccccc1`, the growth is 103%.

On to `CCn1cc(C(=O)O)c(=O)c2cc(F)c(N3CCN(CC(=O)Nc4ccc(S(=O)(=O)Nc5nccc(C)n5)cc4)C(C)C3)c(F)c21` (stereo not given), for which the growth was 102%.

`NC(Cc1ccc(O)c([N+](=O)[O-])c1)C(=O)O` (stereo not given): the growth was 99.2%.

Regarding `O=C(Cn1cc(CSc2nc3ccccc3o2)nn1)Nc1ccc(F)cc1F`, the growth was 93.9%.

Regarding `CCOC(=O)c1ccc2c(c1)nc(-c1ccccc1)n2C1CCCCC1`, the growth was 112%.

For the compound `Cc1ccc(/C=C2\COc3ccc(O)cc3C2=O)cc1`, the growth is 94%.

Consider `N#Cc1c(-c2ccccc2)[nH]c2ncc(-c3ccccc3)n2c1=O`, for which the growth was 83.4%.

For the compound `Cc1cc(N2CCCCC2)cc(C)c1-c1csc(NC(=O)c2ccncc2)n1`, the growth is 56.8%.

Regarding `O=C1NC(=C(Cl)Cl)/C(=N\S(=O)(=O)NCc2ccccc2)N1`, the growth was 110%.

On to `O=C1/C(=C/c2ccccc2O)CC/C1=C\c1ccccc1O`, for which the growth was 70.2%.

Consider `COc1ccc(-c2nc3c(ncc4ccc(=O)[nH]c43)s2)cc1`, for which the growth is 59.9%.

For `COc1cc2c(c(OC)c1OC)CCC(c1cccc(NC(=O)c3ccc(Br)cc3)c1)O2` (stereo not given), the growth is 91.2%.

`O=S(=O)(Nc1ccc(F)cc1F)c1ccc(-c2cnc(C3CC3)o2)cc1`: the growth is 38.5%.

For the compound `COc1ccc(C/C(C)=C(\c2ccc(Cl)cc2)c2ccc(OCCN3CCCCC3)cc2)cc1`, the growth is 92.3%.

Turning to `Cc1cc(N2CCN(CC(=O)Nc3ccc4c(ccn4C)c3)CC2)nc(N2CCCCCC2)n1`, the growth was 88.4%.

Regarding `COc1ccc2c(c1)c(-c1nc(-c3c[nH]c4ccncc34)cs1)cn2C`, the growth is -96.7% (active).

`CN(C)S(=O)(=O)c1cccc(C(=O)Nc2nc(-c3ccc(F)c(F)c3)cs2)c1`: the growth is 63.4%.

As to `CCCNc1nc2ccccc2c2c1S(=O)(=O)c1ccc(Cl)cc1C2=O`, the growth is 10.7%.

As to `CNC(=O)c1[nH]cc(-c2ccc(OC)cc2)c1-c1cc(OC)c2c(c1OC)OCO2`, the growth was 97.7%.

Turning to `N#Cc1c(-c2ccc(Cl)cc2)nc(NN2C(=O)c3ccccc3C2=O)nc1N1CCOCC1`, the growth is 104%.

Regarding `Nc1nc2ccc(-c3nc4ccc5[nH]ncc5c4c4c3CCCC4)cc2s1`, the growth was 111%.

Consider `Oc1ccc(Cl)cc1/C=N\NC(=S)N/N=C/c1cc(Cl)ccc1O`, for which the growth is 15.3%.

Consider `O=C(Nc1ccccc1O)c1ccc(CNC(=O)c2sccc2Nc2ccnc(C(F)(F)F)c2)cc1`, for which the growth is 49.3%.

Regarding `CSc1nnc(-c2cc3c([nH]c4ccccc43)c(-c3cccc(O)c3)n2)n1-c1ccccc1`, the growth is 36.3%.

Regarding `NC(=O)CSc1oc(-c2ccccc2)nc1S(=O)(=O)c1ccc(Br)cc1`, the growth is 64.4%.

Consider `CN1CCN(C(=O)c2ccc(NC(=O)c3cc4c(nn3)NCCN4Cc3cc(Cl)ccc3Cl)cc2)CC1`, for which the growth is 75.1%.

Turning to `Cc1ccc(Nn2c(SCC(=O)Nc3nc(-c4ccccc4)cs3)nc(C)c2C)cc1`, the growth was 60.9%.

Take `c1ccc(Cn2cc3c(c2)-c2oncc2CC3)cc1`: the growth was 56.7%.

Consider `COc1ccc2c(c1)CC[C@H](O)/C2=C/c1cc(OC)c(OC)c(OC)c1`, for which the growth is 26.4%.

On to `CCCCCCCCCCCCCCCCOCCCOP(=O)(O)C1CCCN(O)C1=O` (stereo not given), for which the growth was 10.5%.

As for `O=C(NCCNc1nccc(Nc2ccc(S(=O)(=O)Nc3ccccn3)cc2)n1)c1cccc([N+](=O)[O-])c1`, the growth was 102%.

As for `COc1cc2ncnc(Nc3ccc(S(=O)(=O)Nc4cc(C)on4)cc3)c2cc1OCCCN1CCN(c2ccc(F)cc2)CC1`, the growth is 97.4%.

The values above are taken from PubChem BioAssay (NCI).
